In PubChem BioAssay:
For some assays here: Measured potencies and affinities stand elsewhere. The source made the active and inactive calls. Unless noted, no rule for the calls is given here.

Assays:
[1] = antimalarial activity against Dd2 strain (AID 2302;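 active = growth inhibition above 50% at the single 2 µM test dose, taken to imply half-maximal potency below 2 µM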;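 also: 0% = DMSO untreated growth and 100% = chloroquine plus artemisinin killed control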); conditions: P. falciparum Dd2 in RBCs, LDH growth readout, 72 h; at 2 µM; stronger effect = higher value
[2] = HepG2 cytotoxicity, primary screen, cytotoxicity control for P. falciparum antimalarial project, cell-based, ATP luminescence (AID 2303;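 active = inhibition above 50%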;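 also: 0% = DMSO wells and 100% = digitonin-killed cells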); conditions: HepG2 viability, 24-48 h, at 10 µM, stronger effect = higher value
[3] = target: L-lactate dehydrogenase (Plasmodium falciparum (isolate CDC / Honduras)) (UniProt Q27743); test: PfLDH activity inhibition – cell lysate, 3D7 strain, counter-screen for P. falciparum growth inhibition project (AID 2304);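 also: 0% = vehicle and 100% = reference inhibitor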; conditions: P. falciparum 3D7 crude extract, LDH APAD/NBT absorbance; at 2 µM; stronger effect = higher value
L-lactate dehydrogenase (Plasmodium falciparum (isolate CDC / Honduras)), sequence (Q27743 whole entry, looked up): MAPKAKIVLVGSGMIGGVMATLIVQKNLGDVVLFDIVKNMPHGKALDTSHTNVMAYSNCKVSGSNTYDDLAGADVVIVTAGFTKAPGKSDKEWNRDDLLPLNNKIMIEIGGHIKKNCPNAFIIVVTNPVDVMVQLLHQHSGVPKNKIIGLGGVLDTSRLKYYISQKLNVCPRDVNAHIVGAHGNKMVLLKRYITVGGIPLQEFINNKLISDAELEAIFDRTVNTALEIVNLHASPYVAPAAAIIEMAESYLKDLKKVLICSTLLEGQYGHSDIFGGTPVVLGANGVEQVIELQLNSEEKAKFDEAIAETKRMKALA

[4] = inhibition of 3D7 malaria parasite growth – strain 3D7 (AID 2306);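 also: 0% = DMSO wells and 100% = chloroquine plus artemisinin control wells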; conditions: P. falciparum 3D7 erythrocytic growth, LDH absorbance, 72 h; at 2 µM; stronger effect = higher value
[5] = target: Calcium-dependent protein kinase 1 (Plasmodium falciparum (isolate 3D7)) (UniProt P62344); test: PfCDPK1 kinase inhibitors, biochemical, TCAMS library (AID 1159585; cut-off not given, nearly all actives have IC50 up to about 0.98 µM;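 also: inhibitors leave more ATP so luminescence rises with inhibition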); conditions: recombinant PfCDPK1, Kinase-Glo ATP depletion luminescence
Calcium-dependent protein kinase 1 (Plasmodium falciparum (isolate 3D7)), sequence (P62344 whole entry, looked up): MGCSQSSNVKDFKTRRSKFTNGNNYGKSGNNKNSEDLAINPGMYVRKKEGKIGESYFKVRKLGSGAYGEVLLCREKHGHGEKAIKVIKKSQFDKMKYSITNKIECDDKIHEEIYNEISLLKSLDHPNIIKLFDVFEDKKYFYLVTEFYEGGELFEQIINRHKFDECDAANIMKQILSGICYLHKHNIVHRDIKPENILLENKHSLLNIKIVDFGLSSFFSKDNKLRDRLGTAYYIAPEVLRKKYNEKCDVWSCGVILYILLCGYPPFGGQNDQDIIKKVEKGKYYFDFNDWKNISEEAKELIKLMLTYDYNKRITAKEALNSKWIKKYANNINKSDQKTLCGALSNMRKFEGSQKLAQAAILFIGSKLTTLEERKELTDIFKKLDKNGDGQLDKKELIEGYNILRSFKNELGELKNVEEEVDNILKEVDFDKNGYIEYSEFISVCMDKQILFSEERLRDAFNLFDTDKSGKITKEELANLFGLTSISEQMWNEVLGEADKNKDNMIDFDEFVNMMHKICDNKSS

[6] = target: Plasmodium falciparum protein kinase 6 (PK6, PF3D7_1337100) (UniProt Q8IDW1); test: PfPK6 kinase inhibitors, biochemical, TCAMS library (AID 1159586); conditions: recombinant PfPK6, Kinase-Glo ATP depletion luminescence
Plasmodium falciparum protein kinase 6 (PK6, PF3D7_1337100), sequence (Q8IDW1 1-305): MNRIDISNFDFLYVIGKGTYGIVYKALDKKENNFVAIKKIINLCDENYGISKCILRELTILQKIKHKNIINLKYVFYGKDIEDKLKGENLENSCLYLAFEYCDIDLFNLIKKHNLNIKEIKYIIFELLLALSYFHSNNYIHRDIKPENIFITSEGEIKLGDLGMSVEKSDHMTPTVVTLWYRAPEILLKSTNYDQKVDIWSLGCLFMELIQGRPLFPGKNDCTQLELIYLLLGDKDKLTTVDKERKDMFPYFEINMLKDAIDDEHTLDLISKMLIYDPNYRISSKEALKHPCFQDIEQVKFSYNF

[7] = target: Protein kinase 7 (PK7), Plasmodium falciparum 3D7 (PF3D7_0213400) (UniProt Q7YTF7); test: inhibition of Plasmodium PK7 catalytic activity – biochemical, TCAMS antimalarial set, Kinase-Glo luminescence (AID 1159587); conditions: recombinant PfPK7, Kinase-Glo ATP depletion luminescence
Protein kinase 7 (PK7), Plasmodium falciparum 3D7 (PF3D7_0213400), sequence (Q7YTF7 1-343): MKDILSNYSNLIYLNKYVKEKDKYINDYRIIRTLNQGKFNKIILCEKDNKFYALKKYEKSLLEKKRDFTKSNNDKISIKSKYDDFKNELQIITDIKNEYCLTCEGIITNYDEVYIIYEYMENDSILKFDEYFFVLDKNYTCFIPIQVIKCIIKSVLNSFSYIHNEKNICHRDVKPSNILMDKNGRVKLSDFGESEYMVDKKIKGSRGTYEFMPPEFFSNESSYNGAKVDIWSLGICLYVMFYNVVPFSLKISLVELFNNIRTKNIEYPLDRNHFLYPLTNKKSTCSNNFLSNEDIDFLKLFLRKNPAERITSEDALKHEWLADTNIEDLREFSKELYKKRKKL

[8] = target: Calcium-dependent protein kinase 4 (Plasmodium falciparum (isolate 3D7)) (UniProt Q8IBS5); test: PfCDPK4 kinase inhibitors, biochemical, TCAMS library (AID 1159588; cut-off not given, nearly all actives have IC50 up to about 0.91 µM); conditions: recombinant PfCDPK4, Kinase-Glo ATP depletion luminescence
Calcium-dependent protein kinase 4 (Plasmodium falciparum (isolate 3D7)), sequence (Q8IBS5 whole entry, looked up): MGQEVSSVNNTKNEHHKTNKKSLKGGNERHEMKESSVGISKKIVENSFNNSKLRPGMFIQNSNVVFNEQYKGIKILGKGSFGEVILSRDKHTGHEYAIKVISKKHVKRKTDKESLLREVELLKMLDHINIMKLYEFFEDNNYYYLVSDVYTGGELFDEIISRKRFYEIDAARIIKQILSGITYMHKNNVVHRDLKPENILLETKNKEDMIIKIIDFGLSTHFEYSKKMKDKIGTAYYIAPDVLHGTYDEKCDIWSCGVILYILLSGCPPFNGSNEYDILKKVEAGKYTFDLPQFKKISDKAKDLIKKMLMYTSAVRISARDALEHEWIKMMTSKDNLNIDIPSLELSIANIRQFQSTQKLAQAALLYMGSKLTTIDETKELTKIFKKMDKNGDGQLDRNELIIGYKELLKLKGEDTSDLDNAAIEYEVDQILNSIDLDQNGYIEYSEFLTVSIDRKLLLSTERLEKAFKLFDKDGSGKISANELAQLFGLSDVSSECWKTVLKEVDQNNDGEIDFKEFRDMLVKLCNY

CC1CCN(C(=O)C(Cc2c[nH]c3ccccc23)NS(=O)(=O)c2ccc(Cl)cc2)CC1 (configuration not stated)
active: growth inhibition [1] 99% | growth inhibition [4] 100%
inactive: inhibition [2] -22% | inhibition [3] -4% | outcome [5] | outcome [6] | outcome [7] | outcome [8]

CC(=O)Nc1ccc2[nH]cc(C3CCN(CCC4CCN(C(=O)/C=C/c5ccc(Cl)c(Cl)c5)CC4)CC3)c2n1
inactive: inhibition [2] 16% | inhibition [3] 1% | outcome [5] | outcome [6] | outcome [7] | outcome [8]
active: growth inhibition [1] 80% | growth inhibition [4] 101%

CCN(CC)CCCNc1ncc2c(-c3ccc(NC(=O)Nc4cc(C(F)(F)F)ccc4F)cc3)nn(C)c2n1
active: growth inhibition [1] 74% | inhibition [2] 81% | growth inhibition [4] 99%
inactive: inhibition [3] -3% | outcome [5] | outcome [6] | outcome [7] | outcome [8]

CNC(=O)CC(=O)NCCc1ccc(Cl)cc1
inactive: growth inhibition [1] 1% | inhibition [2] -7% | inhibition [3] 6% | outcome [5] | outcome [6] | outcome [7] | outcome [8]
active: growth inhibition [4] 99%

COc1ccc(NS(=O)(=O)c2ccc(C(=O)Nc3ccc(OC(F)(F)F)cc3)cc2)cc1N1CCN(CC2CC2)CC1
inactive: growth inhibition [1] -2% | inhibition [2] 18% | inhibition [3] 3% | outcome [5] | outcome [6] | outcome [7] | outcome [8]
active: growth inhibition [4] 89%

CCOC(=O)c1cnc2c(C(F)(F)F)cccc2c1Nc1ccc(O)cc1
active: growth inhibition [1] 67% | growth inhibition [4] 96%
inactive: inhibition [2] -7% | inhibition [3] 2% | outcome [5] | outcome [6] | outcome [7] | outcome [8]

CCN(C(=O)NC)[C@@H]1c2cc(C#N)ccc2OC(C)(C)[C@H]1O
active: growth inhibition [4] 96%
inactive: growth inhibition [1] 2% | inhibition [2] 3% | inhibition [3] -8% | outcome [5] | outcome [6] | outcome [7] | outcome [8]

COc1cccc(C(=O)NC(NC(=S)Nc2ccc(OC)cc2[N+](=O)[O-])C(Cl)(Cl)Cl)c1 (configuration not stated)
active: growth inhibition [4] 99%
inactive: growth inhibition [1] 49% | inhibition [2] 9% | inhibition [3] -2% | outcome [5] | outcome [6] | outcome [7] | outcome [8]

Cc1ccc(O)cc1Nc1ccnc2cc(-c3nccs3)ccc12
active: growth inhibition [1] 83% | inhibition [2] 63% | growth inhibition [4] 102%
inactive: inhibition [3] 2% | outcome [5] | outcome [6] | outcome [7] | outcome [8]

CC(=O)c1ccccc1OCCSc1nnc(Cc2cccs2)n1C1CCCCC1
inactive: growth inhibition [1] 1% | inhibition [2] 19% | inhibition [3] -5% | outcome [5] | outcome [6] | outcome [7] | outcome [8]
active: growth inhibition [4] 87%

Cn1cnc(CCNC(=O)c2cccc(-c3ccc(-c4nc5ccc(F)cc5[nH]4)cc3)c2)c1
active: growth inhibition [4] 88%
inactive: growth inhibition [1] 5% | inhibition [2] 26% | inhibition [3] 4% | outcome [5] | outcome [6] | outcome [7] | outcome [8]

COc1cc(F)c2ncc(Cl)c([C@@H](O)CN3CCC(NCc4cc5c(cn4)OCCO5)CC3)c2c1
active: growth inhibition [1] 100% | growth inhibition [4] 101%
inactive: inhibition [2] 11% | inhibition [3] 2% | outcome [5] | outcome [6] | outcome [7] | outcome [8]

FC(F)(F)c1ccc2nc(-c3ccc(-c4ccc(CNCc5ccccc5)cc4)cc3)[nH]c2c1
active: growth inhibition [1] 96% | growth inhibition [4] 101%
inactive: inhibition [2] 22% | inhibition [3] -5% | outcome [5] | outcome [6] | outcome [7] | outcome [8]

O=S(=O)(Nc1cccc(CCN2CCC(N3CCCCC3)CC2)c1)c1cccc2ccccc12
inactive: inhibition [2] 23% | inhibition [3] 2% | outcome [5] | outcome [6] | outcome [7] | outcome [8]
active: growth inhibition [1] 63% | growth inhibition [4] 99%

Cc1cc2ccccc2n1CC(=O)N1CC(C(=O)N2CCCCC2)Oc2ccccc21 (configuration not stated)
active: growth inhibition [1] 77% | growth inhibition [4] 99%
inactive: inhibition [2] -1% | inhibition [3] 2% | outcome [5] | outcome [6] | outcome [7] | outcome [8]

O=C(NCCCN1CCCC1=O)NCc1ccccc1
active: growth inhibition [4] 99%
inactive: growth inhibition [1] 4% | inhibition [2] 8% | inhibition [3] 3% | outcome [5] | outcome [6] | outcome [7] | outcome [8]

CCc1ccc(C2CCN(CCCCNC(=O)c3ccc(-c4ccc(C(F)(F)F)cc4)cc3)CC2)c(OCCO)c1
inactive: inhibition [3] -6% | outcome [5] | outcome [6] | outcome [7] | outcome [8]
active: growth inhibition [1] 69% | inhibition [2] 82% | growth inhibition [4] 101%

COc1ccc2cc(-c3nc(-c4c(Cl)cccc4Cl)[nH]c3-c3ccnc(NCCCN4CCN(C)CC4)c3)ccc2c1
active: growth inhibition [1] 80% | growth inhibition [4] 98%
inactive: inhibition [2] 10% | inhibition [3] -5% | outcome [5] | outcome [6] | outcome [7] | outcome [8]

CO/C(=C\C=C\c1cc2cc(Cl)c(Cl)cc2[nH]1)C(=O)NCCCN1CCN(c2cccc(Cl)c2)CC1
inactive: inhibition [3] 3% | outcome [5] | outcome [6] | outcome [7] | outcome [8]
active: growth inhibition [1] 77% | inhibition [2] 58% | growth inhibition [4] 100%
